Screens deposited in PubChem BioAssay by The Scripps Research Institute Molecular Screening Center.
pPAFAH inh – inhibitors of human plasma PAF acetylhydrolase (pPAFAH) | 1.5% of 330,000 active | Q13093 | recombinant pPAFAH, FP-rhodamine probe fluorescence polarization | inhibition, % at 3.39 µM | AID 463082;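 active means inhibition above the mean inhibition across the screen plus 3 SD, cut at about 25% in these data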;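 further: inhibitors block binding of the rhodamine activity-based probe so polarization drops; 0% = enzyme with DMSO and 100% = wells lacking pPAFAH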
PAFAH1B2 inh – inhibitors of human PAFAH1B2; recombinant PAFAH1B2, FP-rhodamine activity probe, fluorescence polarization; inhibition, % at 3.39 µM; 1.2% of 340,000 active; AID 492953;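 active means inhibition above the mean of all tested compounds plus 3 SD, cut at about 24% in these data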;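 further: 0% = enzyme with DMSO and 100% = wells lacking PAFAH1B2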
Target sequence (P68402 whole entry, looked up): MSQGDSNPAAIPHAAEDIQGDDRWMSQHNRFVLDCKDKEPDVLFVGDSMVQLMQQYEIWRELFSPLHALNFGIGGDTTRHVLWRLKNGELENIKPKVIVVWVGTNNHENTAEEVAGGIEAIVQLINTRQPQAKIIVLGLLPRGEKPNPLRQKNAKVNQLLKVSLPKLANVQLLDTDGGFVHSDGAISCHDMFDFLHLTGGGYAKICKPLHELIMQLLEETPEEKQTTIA
PP5 primary – blocks human protein phosphatase 5 activity. 0.18% of 320,000 active. AID 1987. P53041. inhibition, % at 6.7 µM. purified PP5c, OMFP substrate fluorescence;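 active means inhibition above the campaign's mean inhibition across all tested compounds plus 3 SD, cut at about 9.5% in these data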;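 further: 0% = DMSO only and 100% = 100 µM cantharidin control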
PAFAH1B3 FP inh – inhibitors of human PAFAH1B3. inhibition, % at 3.39 µM. recombinant PAFAH1B3, FP-rhodamine probe, fluorescence polarization. Q15102. 0.28% of 340,000 active. AID 492972;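 active means inhibition above the screen-wide average of all tested compounds plus 3 SD, cut at about 25% in these data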;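 further: 0% = enzyme with DMSO only and 100% = wells lacking PAFAH1B3 protein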
Target sequence (Q15102 whole entry, looked up): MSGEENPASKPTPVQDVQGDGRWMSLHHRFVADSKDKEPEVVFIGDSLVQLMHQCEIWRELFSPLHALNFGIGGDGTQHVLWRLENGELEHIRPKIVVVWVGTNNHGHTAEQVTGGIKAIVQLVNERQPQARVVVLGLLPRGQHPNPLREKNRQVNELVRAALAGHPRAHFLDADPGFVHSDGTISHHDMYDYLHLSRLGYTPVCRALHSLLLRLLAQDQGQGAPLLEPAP
PAFAH2 FP inh – PAFAH2 (human) inhibition; recombinant PAFAH2, FP-rhodamine activity probe, fluorescence polarization; inhibition, % at 3.39 µM; 0.99% of 340,000 active; AID 492956;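 active means inhibition above the mean over all tested compounds plus 3 SD, cut at about 30% in these data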;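 further: inhibitors block probe labeling of enzyme so polarization drops; 0% = enzyme with DMSO and 100% = wells lacking PAFAH2 protein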
Fh CTSL1 inh – blocks F. hepatica cathepsin L1 in PFM18AAP counter-screen; AID 1906; inhibition, % at 5.96 µM; recombinant F. hepatica cathepsin L1, Z-Leu-Arg-MCA fluorescence; 0.49% of 300,000 active;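 active means inhibition above the mean of all tested compounds plus 3 SD, set per screening campaign, cut at about 17% in these data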;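 further: 0% = plate median of test compound wells and 100% = 1 µM Z-Phe-Ala-diazomethylketone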
PAFAH2 FP conf – PAFAH2 (human) inhibition, confirmed; inhibition, % at 3.39 µM; 65% of 2,300 active; AID 493030; recombinant PAFAH2, FP-rhodamine activity probe, fluorescence polarization; shares compounds with PAFAH2 FP inh;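 active means mean inhibition over three repeats above a set limit taken from the earlier primary screen, cut at about 30% in these data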;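 further: inhibitor blocks binding of rhodamine activity probe so polarization falls; 0% = enzyme with DMSO and 100% = wells lacking PAFAH2 protein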
Active calls of the source: *; nt = no result shown. Rows were chosen to be rich in hits. Some 3% of all compounds tested hit in one or more screens of this group.

SMILES | pPAFAH inh | PAFAH1B2 inh | PP5 primary | PAFAH1B3 FP inh | PAFAH2 FP inh | Fh CTSL1 inh | PAFAH2 FP conf
Cc1cccc(NC(=O)COC(=O)c2cccs2)c1C | 4 | 6 | 1 | -1 | 68* | -1 | 56*
C/C(CC(=O)Nc1ccc(N(C)C)cc1)=N\NC(=O)Cc1csc(N)n1 | 9 | 3 | 0 | 3 | 49* | -5 | 7
O=C(COC(=O)/C=C/c1ccc([N+](=O)[O-])cc1)NCc1ccco1 | 6 | 2 | 0 | 9 | 13 | -7 | nt
Cc1nc(C)c(C(=O)OCC(=O)NCc2ccccc2)s1 | 3 | 1 | -1 | 11 | 32* | nt | 20
CN(/N=C/c1cc([N+](=O)[O-])ccc1O)c1ccccc1 | 7 | 0 | 0 | 8 | 35* | 2 | 31*
CCCCC[C@@H]1C=C(C(=O)O)[C@H](c2ccc(CC)cc2)N1S(=O)(=O)c1ccc(C)cc1 | -6 | 17 | nt | 6 | 1 | nt | nt
COc1ccc(-c2nc3ccccc3c(=O)o2)cc1OC | -5 | -1 | 1 | 5 | 41* | 2 | 34*
CCS(=O)(=O)N1Cc2ccccc2CC1C(=O)Nc1nnc(SCc2c(Cl)cccc2Cl)s1 (configuration not stated) | 2 | 6 | 0 | -9 | 52* | -2 | 35*
CCn1nc(C)cc1C(=O)N1CCCC(C(=O)c2ccccc2SC)C1 (configuration not stated) | 3 | 2 | 2 | 2 | 2 | 2 | nt
O=C(NC1CCN(C(=O)Nc2ccccc2Cl)CC1)c1cccc(F)c1 | 1 | 9 | 1 | -2 | -11 | -1 | nt
O=C(N/N=C/c1coc2ccccc2c1=O)c1ccncc1 | nt | 7 | nt | 13 | -2 | nt | nt
CCN(c1ccccc1)S(=O)(=O)c1cc(C(=O)Nc2ccc(F)c(F)c2)ccc1F | -6 | 11 | 4 | -28 | -41 | -6 | nt
N#Cc1ccccc1OCC(=O)NNC(=O)CCC1CCCC1 | 16 | 6 | nt | 1 | 41* | nt | 26
O=C(Nc1ccc(Cl)c(C(=O)N2CCOCC2)c1)c1ccccc1 | 4 | 5 | 3 | 3 | -4 | -2 | nt
Cc1nc(NCCCN2CCOCC2)c2cnn(-c3ccccc3)c2n1 | nt | 8 | nt | 4 | -1 | nt | nt
Cc1[nH]c(=O)[nH]c(=O)c1S(=O)(=O)Nc1cccc([N+](=O)[O-])c1C | nt | 8 | nt | 3 | -14 | nt | nt
Cc1cc(C)nc(NC(=O)c2c(F)c(F)c(F)c(C(=O)Nc3cc(C)cc(C)n3)c2F)c1 | -2 | nt | -2 | nt | nt | -1 | nt
COc1cc(OC)c(C(=O)OCC(=O)Nc2cccc(S(=O)(=O)NC3=NCCCCC3)c2)cc1OC | nt | 2 | nt | -2 | 14 | nt | nt
CCOc1ccccc1C(=O)OCC(=O)Nc1cc(S(=O)(=O)N2CCOCC2)ccc1C | 0 | 2 | -2 | -1 | 32* | nt | 25
Cc1ccc(C(=O)NCC(=O)OCC(=O)c2ccc(Cl)s2)cc1 | 7 | 3 | -3 | 4 | 8 | -13 | nt
Cc1ccc(C(=O)OCC(=O)Nc2ncc(Cl)cc2Cl)cc1NC(=O)c1ccco1 | 10 | 1 | 0 | 9 | 42* | -5 | 41*
Cc1ccnc(SCC(=O)Nc2oc(-c3ccccc3)c(-c3ccccc3)c2C#N)n1 | 1 | -5 | 4 | 7 | -10 | 2 | nt
CN(C)S(=O)(=O)c1ccc(Cl)c(NC(=O)COC(=O)c2ccc3c(c2)NC(=O)CS3)c1 | 0 | 1 | 1 | 1 | 48* | -4 | 40*
CNC(=O)COC(=O)c1ccc(NC(=O)CC#N)cc1 | -3 | 3 | 0 | 10 | 4 | 0 | nt
CC(=O)Nc1ccc(/C(N=Nc2ccccc2)=N/N=C(N)N)cc1 | nt | 8 | nt | 14 | -2 | nt | nt
SMILES | pPAFAH inh | PAFAH1B2 inh | PP5 primary | PAFAH1B3 FP inh | PAFAH2 FP inh | Fh CTSL1 inh | PAFAH2 FP conf
CCN(CC)S(=O)(=O)c1cccc(C(=O)N/N=C/c2cc(OC)c(O)c(OC)c2)c1 | 7 | 6 | 1 | -5 | 2 | -4 | nt
Cc1[nH]n2c(=O)c3c(nc2c1-c1cccc2ccccc12)CCC3 | 6 | -1 | -1 | 4 | 10 | -2 | nt
CCN(c1ccccc1)S(=O)(=O)c1ccc(OC)c(NC(=O)Cc2ccccc2OC)c1 | 1 | 0 | 3 | 7 | 30* | nt | 16
N/C(=N\OC(=O)c1ccco1)c1ccc(Cl)cc1 | -1 | 0 | 3 | 7 | 3 | -13 | nt
O=C1CC(C(=O)N2CCc3ccccc32)CN1c1ccccc1 (configuration not stated) | 5 | 4 | 1 | 0 | -5 | 1 | nt
CCn1ccnc1CNCc1ccc(OCC(O)CN(C)Cc2ccccc2)cc1 (configuration not stated) | 4 | -2 | -1 | 1 | 0 | -2 | nt
Cc1ccc(O)c(C=Nc2cc(C)ccc2O)c1 | 16 | 1 | 1 | 11 | 2 | -2 | nt
CCC(C)NC(=O)COC(=O)c1csc2c1CCCC2 (configuration not stated) | 6 | 5 | 4 | -6 | 57* | -4 | 47*
O=C(CSC1=NS(=O)(=O)c2cc(F)ccc2N1)NCc1ccccc1Cl | -3 | 5 | -2 | 1 | -6 | -4 | nt
COc1cc2c(cc1OC)CN(C(=O)CCNC(=O)c1ccc(Br)cc1)CC2 | nt | 4 | nt | -2 | 2 | nt | nt
COc1cc(/C=C/C(=O)OCC(=O)NCc2cccs2)ccc1OC(F)F | 6 | -1 | 3 | 3 | 33* | -11 | 51*
O=C(CN1CCCCC1)N/N=C/c1ccc(Cl)cc1 | 2 | -2 | 2 | 2 | 6 | 5 | nt
COc1ccc(/C(C)=N/Nc2ccc(C(=O)O)cc2)c(OC)c1 | 4 | 5 | 0 | 5 | -2 | 1 | nt
CC(C)(CC(=O)OCC(=O)Nc1ccccc1F)CC1=NS(=O)(=O)c2ccccc2N1 | 0 | -7 | 3 | 1 | 31* | 3 | 28
N#Cc1ccc(NC(=O)COC(=O)c2cccnc2Cl)cc1 | 8 | 6 | nt | 0 | 43* | nt | 36*
Cc1ccc(S(=O)(=O)N2CCCCC2)cc1NC(=O)COC(=O)c1ccccc1F | 12 | -5 | -1 | 0 | 52* | -3 | 53*
COc1cccc(N2CCN(S(=O)(=O)c3ccc4c(c3)N(C(C)=O)CCO4)CC2)c1 | 2 | 2 | 3 | 0 | -3 | 1 | nt
Nc1nc(SCc2ccc(Br)cc2)n[nH]1 | 4 | 15 | -1 | 14 | 1 | 1 | nt
COc1ccc(/C=C/C(=O)OCC(=O)NCc2ccccc2)cc1OC | 3 | 4 | 3 | 7 | 50* | nt | 47*
Cc1ccc(C(=O)Nc2ccccc2C(=O)N2CCCC(C)C2)cc1 (configuration not stated) | -2 | 1 | 1 | -4 | -9 | -1 | nt
O=C(OCc1cn(-c2ccc(Cl)cc2)nn1)c1ccccc1 | 10 | 5 | -2 | 4 | 69* | 8 | 69*
CCOC(=O)C1Nc2ccc(C(F)(F)F)cc2C2c3ccccc3CC12 (configuration not stated) | -7 | 3 | -7 | 0 | 2 | 9 | nt
